Compounds with a hit are over-represented: about 11% of the library has one in this group of screens.
HPGD block = inhibitors of human 15-hydroxyprostaglandin dehydrogenase (HPGD); P15428; purified HPGD, NADH fluorescence kinetic, PGE2 substrate; Potency, µM, for inactives: top-dose activity change, negative = inhibition, actives largely listed as inhibitors; hit rate 4.3% among 150,000; active = well fitted inhibition curve with a large enough effect, not every such curve was filed as active; inconclusive = small, poorly fitted or top-dose-only effect, or another doubt; inactive = no such curve, though single readings can be large or run the other way; also: potency is read from the fitted curve at half-maximal effect
Target sequence (P15428 whole entry, looked up): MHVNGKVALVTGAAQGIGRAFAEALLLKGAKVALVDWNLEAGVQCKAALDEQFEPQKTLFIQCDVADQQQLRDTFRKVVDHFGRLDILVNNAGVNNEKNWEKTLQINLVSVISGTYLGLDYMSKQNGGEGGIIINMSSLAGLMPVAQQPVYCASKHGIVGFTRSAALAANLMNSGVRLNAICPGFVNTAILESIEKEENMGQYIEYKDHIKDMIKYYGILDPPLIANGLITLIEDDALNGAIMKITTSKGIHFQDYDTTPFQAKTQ
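NADH formation kinetics: reaction with 30 uM PGE2 and 1 mM NAD+ (final), 20 nM enzyme, Tris-HCl pH 8 with Tween 20, after 15 min compound preincubation at room temperature. Fluorescence change, last versus first of five reads.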
IMPase Li cell = membrane-permeable IMPase blocker, potentiated with lithium; hit rate 0.35% among 210,000; CHO-M1 cells, IP1 TR-FRET (IP-One), carbachol + lithium; Potency, µM (doses to about 59.4 µM), for the others: at the top dose activity, negative = IMPase inhibition, most hits filed as inhibitors; AID 1457;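 also: IP1 builds up when IMPase is blocked and the TR-FRET signal falls; potency is read from the fitted curve at half-maximal effect; plate controls were basal vehicle for no effect and high inhibitor control for full effect; nearly all actives have a fitted effect of over 50% in size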
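IP1 accumulation measured by competitive TR-FRET in lysed CHO-M1 cells after 30 min compound exposure at 37C, with a small lithium addition to potentiate weak responses. Hill-equation AC50 from ratio and donor-channel data.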
NPSR antagonist = blocks cAMP signaling of the human neuropeptide S receptor | Q6W5P4 | hit rate 1% among 220,000 | CHO-NPSR cells, cAMP TR-FRET, antagonist mode | AID 1461 | Potency, µM (doses to about 38.3 µM), inactives show at the top dose activity change, negative = inhibition, hits mostly inhibitors; also: potency is read from the fitted curve at half-maximal effect; nearly all actives have a fitted effect of over 50% in size
ALDH1A1 block = ALDH1A1 (human) enzyme inhibition; Purified ALDH1A1, NADH fluorescence, propionaldehyde substrate; AID 1030; Potency, µM (titrated, usually from 75.3 µM), inactives show at the top dose activity, negative = inhibition, usual class: inhibitors; P00352; hit rate 7.3% among 220,000; active = well fitted inhibition curve with a large enough effect, not every such curve was filed as active; inconclusive = small, poorly fitted or top-dose-only effect, or another doubt; inactive = no such curve, though single readings can be large or run the other way;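 also: potency is read from the fitted curve at half-maximal effect; plate controls were no enzyme wells and a reference inhibitor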
PNC assembly inh = perinucleolar compartment assembly inhibition; PC3M PTB-GFP, PNC prevalence imaging, 16 h; active compounds read low; activity change (PNC), negative = inhibition, % at 10 µM; hit rate 3.1% among 140,000; AID 2417;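 active = readout at or below -70, meaning at least 70% loss of cells showing the perinucleolar compartment, a nuclear body marking cancer cells; inconclusive = readout between -30 and a set limit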;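 also: plate controls were DMSO wells for no effect and camptothecin positive control wells for full effect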
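Read-out is percentage of cells bearing a perinucleolar compartment, from automated 20x imaging of fixed, Hoechst-stained PC3M PTB-GFP cells. Cells were seeded 4 h, then exposed 16 h to compound (23 nl of library stock) in duplicate plates.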
IMPase cell inh = cell-permeable inhibitors of inositol monophosphatase (IMPase) | P97697 | 120,000 tested, under 10 active | inhibition (IP1 accumulation), % at 46.1 µM | AID 901 | CHO-M1 cells, IP1 accumulation, HTRF TR-FRET ratio; active = well fitted curve in the direction sought with a large enough effect in the signal ratio, not every such curve was filed as active; inconclusive = small, poorly fitted or top-dose-only effect, or a change in a side signal; inactive = no such curve, though single readings can be large or run the other way; the % refers to the signal ratio;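 also: cells stimulated with carbachol in lithium chloride buffer; plate controls were DMSO basal wells for no effect and reference inhibitor wells for full effect; higher means more IMPase inhibition seen as more IP1 and lower FRET ratio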
Target sequence (P97697 whole entry, looked up): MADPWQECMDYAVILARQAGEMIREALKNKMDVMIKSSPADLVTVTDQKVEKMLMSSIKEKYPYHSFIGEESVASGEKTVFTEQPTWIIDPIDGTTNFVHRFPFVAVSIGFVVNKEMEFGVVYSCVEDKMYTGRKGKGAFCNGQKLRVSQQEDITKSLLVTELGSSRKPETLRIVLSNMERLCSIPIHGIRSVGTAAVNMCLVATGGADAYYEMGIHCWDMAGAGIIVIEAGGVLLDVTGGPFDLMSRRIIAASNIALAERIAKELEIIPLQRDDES
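The IP-One HTRF competitive assay in carbachol-stimulated CHO-M1 cells quantifies cellular IP1. Compounds spanned up to 46 uM final, and activity is expressed as AC50 from concentration-response fits of the ratio and donor data.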
* hit, by the source's call; ? = inconclusive; . = not tested or not shown; [ ] = dose if it differs, or a comment. Unless noted, calls follow the shape of the dose curve; as a rule, active = well fitted curve in the direction sought with a large enough effect; inconclusive = small, poorly fitted or top-dose-only effect, or another doubt; inactive = no such curve, though single readings can be large; an effect the other way counts as inactive or inconclusive. Unless noted, % is scaled to controls: 0 for no effect and ±100 for the full control effect.

SMILES	HPGD block	IMPase Li cell	NPSR antagonist	ALDH1A1 block	PNC assembly inh	IMPase cell inh
Nc1ccc(S(=O)(=O)N2CCCc3ccccc32)cc1	-12%	27%[38.3 µM]	-4%[46.1 µM]	0%	?	7
CNC(=O)[C@H](C)[C@@H]1C[C@@]1(C)[C@@H](NC(=O)OCc1ccccc1)c1ccccc1	3%	-2%	-19%	-9%	19	.
O=C(C1CC1)N1CCc2cc(Br)cc(S(=O)(=O)NCCN3CCOCC3)c21	-18%	-10%[38.3 µM]	-6%[46.1 µM]	-1%	58	3
O=C(NCC(c1ccco1)N1CCCCC1)c1ccc2c(c1)S(=O)(=O)c1ccccc1C2=O (centres undefined)	.	14%	-14%	13µM*	.	.
CCn1c(SCC(=O)c2ccc(C)cc2)nnc1-c1ccoc1C	32µM*	7%	-27%[46.1 µM]	?	1	6
C=CCn1c(SCc2ccc(F)cc2)nc2c1c(=O)[nH]c(=O)n2C	-6%	2%[38.3 µM]	-13%[46.1 µM]	?	23	2
COc1ccccc1NC(=S)NC(=O)/C=C/c1ccco1	28µM*	-4%	-29%	25µM*	4	.
Clc1ccc2c(NCc3ccco3)ncnc2c1	-25%	33%[38.3 µM]	-8%[46.1 µM]	-6%	23	1
OCC1CCCN(C(=S)Nc2ccc(Nc3ccccc3)cc2)C1 (centres undefined)	.	7%	-2%	?	.	.
CC(C)(C)OC(=O)NCC12C=CC(O1)C1C(=O)N(Cc3ccccc3)C(=O)C12 (centres undefined)	-11%	5%	-10%[46.1 µM]	3.2µM*	27	13
Cn1c(NC(=O)COc2ccccc2)cc(=O)n(C)c1=O	-7%	-4%[38.3 µM]	-5%[46.1 µM]	25µM*	50	2
CC1CCc2cc(F)ccc2N1C(=O)CSc1nnc2c3ccccc3n(C)c2n1 (centres undefined)	-16%	12%[38.3 µM]	-17%[46.1 µM]	0%	23	1
N#Cc1ccc(N2C(=O)[C@@H]3C(C(=O)c4cnccn4)=NN[C@@H]3C2=O)cc1	.	.	-32%	14µM*	.	.
CC(C)N(Cc1ccccc1)C(=O)COC(=O)/C=C/c1cnc2ccccc2n1	.	3%	6%	16µM*	.	.
CCOc1ncccc1C(=O)OCC(=O)c1ccc(F)cc1	.	-1%	7%	5%	.	.
FC(F)(F)c1ccccc1NC(=S)N/N=C1\CC2CC=CC12 (centres undefined)	.	1%	-39%	7.9µM*	.	.
COc1ccc(Cl)cc1NC(=O)CN1CCCCCC1	.	22%	-15%	18µM*	.	.
Cc1ccc(S(=O)(=O)Nc2ccc(S(=O)(=O)Nc3cc(C)nc(C)n3)cc2)cc1	.	-1%	4%	4µM*	.	.
CC(C)c1ccc(/C=C/C(=O)N2CCCCCC2)cc1	14µM*	5%	-17%	?	?	.
COc1cccc(C(=O)NC2CCN(CC(=O)Nc3cccc(C)c3C)CC2)c1	.	4%	-7%	-7%	.	.
Cc1noc(NS(=O)(=O)c2ccc(N/C=C/C(=O)c3ccc(F)cc3)cc2)c1C	.	1%	-31%	12%	.	.
Cc1cc2c(cc1C)NC(c1c(C)n(C)n(-c3ccccc3)c1=O)C1=C(CC(C)(C)CC1=O)N2 (centres undefined)	-19%	29%[38.3 µM]	-7%[46.1 µM]	22µM*	34	-8
O=C1N=C(N2CCN(c3ccccc3)CC2)S/C1=C/c1cccs1	16µM*	8%	-9%	?	76	-8
COc1ccc2nc(SCC(=O)Nc3ccc4c(c3)CCC4)[nH]c2c1	-10%	-1%	-16%	11µM*	8	.
CC/C(=N/Nc1ccc(Cl)cc1)c1cnnc(SC)n1	-11%	6%	-13%	10µM*	100	.
COc1ccc(/C(O)=C2/C(=O)C(=O)N(Cc3cccnc3)C2c2ccncc2)cc1F (centres undefined)	-25%	-5%[38.3 µM]	6%[46.1 µM]	?	?	-6
O=S(=O)(NCCSCc1ccc(Cl)cc1Cl)c1ccc2c(c1)OCCO2	-3%	17%[38.3 µM]	-16%[46.1 µM]	?	17	0
O=C1C(NS(=O)(=O)c2cccs2)=C(N2CCN(c3cccc(Cl)c3)CC2)C(=O)c2ccccc21	-14%	41%[38.3 µM]	-14%[46.1 µM]	3.2µM*	-12	5
CCOC(=O)CSc1cc(=O)n(C)c2cc(Cl)ccc12	-18%	?	-26%[46.1 µM]	?	21	-21
